# Results filed as inconclusive are left out. A call without a number means that no potency is given here. Calls of active or inactive are those of the source. The call rests on the fitted dose curve; in most records, active means well fitted inhibition curve with a large enough effect; inconclusive means small, poorly fitted or top-dose-only effect; inactive means flat fitted curve, though single readings scatter.
# Experiment: qHTS for Inhibitors of Plasmodium falciparum (7G8) proliferation (AID 504316); further: nearly all actives have a fitted effect of over 65% in size
# Settings: P. falciparum 7G8 in erythrocytes, SYBR Green DNA, 72 h; series mostly up to 6.7 µM
# Source text: Plasmodium falciparum is a virulent malarial parasite that kills 1-2 million people worldwide each year. Malaria not only inflicts tremendous suffering and morbidity on the human population, but has dramatically influenced the course of civilization with profound sociological and economic implications (Shah, S. 2010). Transmitted by mosquitoes, the sporozoite form of the parasite enters the blood stream to infect hepatocytes, where they become merozoites that infect red blood cells (erythrocytes). Within erythrocytes, merozoites begin a […] cycle of growth and division, after which the parasite is released to infect new red blood cells. Gametocytes, which form within erythrocytes as well, circulate in the bloodstream and are ingested by the mosquito, thereby completing the life cycle (see CDC website). To profile malarial lines for differential chemical responses and to identify inhibitors of malarial growth, an assay that measures P. falciparum growth and replication within erythrocytes was employed. This assay uses a DNA binding fluorescent dye (SYBR Green) to detect parasite DNA following cell lysis. Because mature erythrocytes lack DNA, only Plasmodium-derived DNA is detected. The P. falciparum line cp250, derived from a malarial isolate from Cambodia, (Mu, J., et al. 2010) was added to the panel of lines, Dd2, HB3, 7G8 and GB4 in this study. Laboratory of Assay Development and Screening Technology [ADST] and NIH Chemical Genomics Center [NCGC] Boston University, Chemistry Department, Center for Chemical Methodology and Library Development [CMLD-BU] NIH National Institute of Allergy and Infectious Diseases [NIAID]
# ADST Assay Protocol Summary: The 1536-well SYBR Green viability assay was based on the method of Bennett et al (2004) and described previously in 1536-well format (Yuan J., et al. 2009). For screening 3 ul culture medium was dispensed into 1536 well black clear bottom plates (Aurora Biotechnologies) using a Multidrop Combi (Thermo Fisher Scientific Inc.), 23 nL compounds in DMSO were added by a pin transfer (Cleveland, P.H. and Koutz, P.J, 2005) using a pin tool-based delivery system (Kalypsys), and 5 ul of erythrocytes infected with P. falciparum one of five lines (cp250, Dd2, HB3, 7G8 or GB4, 0.3% parasitemia, 2.5% hematocrit final concentration) were added. The plates were incubated at 37C in a humidified incubator in 5% CO2 for 72 h, and 2 ul lysis buffer (20 mM Tris HCl, 10 mM EDTA, 0.16% saponin, 1.6% triton X, 10X SYBR Green I (supplied as 10,000X final concentration by Invitrogen) was added to each well. The plates were mixed for 25 sec with gentle shaking and incubated overnight at room temperature in the dark. The following morning, fluorescence intensity at 485(14) nm excitation and 535(25) nm emission wavelengths was measured on an EnVision (Perkin Elmer) plate reader. Plate reads were normalized relative to the control inhibitor (0.29 uM artemisinin) and vehicle (DMSO) wells present on each plate and then corrected by an algorithm using vehicle-only control plates at the beginning and end of the compound plate stack. References Shah, S. (2010). The Fever: how malaria has ruled humankind for 500,000 years. New York, Sarah Crichton Books. CDC web site, http://www.cdc.gov/malaria/about/biology/index.html Mu, J., Myers, R.A., Jiang, H., Liu, S., Ricklefs, S., Waisberg, M., Chotivanich, K., Wilairatana, P., Krudsood, S., White, N.J., et Plasmodium falciparum genome-wide scans for positive selection, recombination hot spots and resistance to antimalarial drugs Nature Genetics 2010, 42, pp 268-271 Bennett TN, Paguio, M., Gligorijevic, B., Seudieu, C., Kosar, A. D., Davidson, E., and Roepe, P. D. Novel, rapid, and inexpensive cell-based quantification of antimalarial drug efficacy Antimicrobial Agents Chemother. 2004, 48(5): pp 1807-10 Yuan J, Johnson RL, Huang RL, Wichterman J, Jiang HY, Hayton K, Fidock DA, Wellems TE, Inglese J, Austin CP, Su XZ. […]
# Potency means the concentration at half of the fitted maximal effect.
row,SMILES,Potency
1,C=CC1=C2C=C(C3CC3)N(CCOC)C=C2C(=O)C(C)(OC(=O)c2ccco2)C1=O (stereo not given),inactive
2,COC(=O)[C@@]1(Cc2ccccc2-c2ccco2)C=C[C@H](C)[C@@H](c2ccccc2)N1C(=O)C(F)(F)F,inactive
3,CCOC(=O)[C@@]1([C@@H](NC(=O)OC)c2cccc(C)c2)CCCC1=O,inactive
4,COC(=O)c1c(C(=O)OC)c2c3ccccc3cc(-c3ccccc3)n2c1C(=O)OC,inactive
5,COc1ccc(-c2nc3c(c4c2C[C@H](c2ccccc2)OC4)CN(C(=O)c2ccco2)CC3)c(C)c1,1690 nM (active)
6,Cc1c(O)ccc2c1OCO2,inactive
7,COCCN1C(=O)NC(c2ccc(Br)cc2)C(C(=O)OC)=C1C (stereo not given),inactive
8,CC(=O)[C@@H]1[C@@H](C)N(Cc2ccccc2)C(=O)N[C@H]1c1ccccc1,inactive
9,CC1(OC(=O)C2CCCC2)C(=O)C=C2C=C(c3ccsc3)N(CCN3CCOCC3)C=C2C1=O (stereo not given),inactive
10,COc1cccc(CO[C@H]2C=C[C@@H](c3ccccc3)O[C@H]2CO)c1,inactive
11,CCN1C(=NCCCCO)NC(c2cccc(C(F)(F)F)c2)C(C(=O)OC)=C1C (stereo not given),inactive
12,C=C(Nc1ccc(OC)cc1)C(=O)OC,inactive
13,C=CCCC1(C(=O)c2ccccc2)C(=O)C(CC=C(C)C)=C(OC)C(CC=C(C)C)(CCC=C(C)C)C1=O (stereo not given),1510 nM (active)
14,CCc1cc2c(nc1CC)CCN(CCC(C)=NOC[C@H]1O[C@H](c3ccccc3)C=C[C@H]1Oc1ccc(OC)cc1)C2,1690 nM (active)
15,COC(=O)NC(C(=O)OC)(C(=O)OC)c1ccccc1,inactive
16,CC(CCN1CCCCc2nc(C)c(C)cc21)=NO[C@H](C)c1cn([C@@H]2COC[C@@H]2O)nn1,inactive
17,CCOC(=O)OC[C@H]1O[C@H](c2ccc(C(C)=O)cc2)C=C[C@H]1Oc1ccc(-c2ccccc2)cc1,1510 nM (active)
18,COCCN1C=C2C(=O)C(C)(OC(=O)C3CCCC3)C(=O)C(c3ccccc3)=C2C=C1CCCC(=O)OC (stereo not given),inactive
19,C#CCCOC(=O)N1C2=NC(C(=O)OC)=C(C(=O)OC)[C@@H]3Nc4ccccc4[C@]23C[C@H]1C(=O)OC,inactive
20,O=C1CCCC=C1C(O)CCOCc1ccccc1 (stereo not given),inactive

row,SMILES,Potency
1,CCN1C(=NCc2ccc(OC)cc2)NC(c2ccccc2)C(C(=O)OC)=C1C (stereo not given),inactive
2,CC1(O)C(=O)C=C2C=C3CCCN3C=C2C1=O (stereo not given),inactive
3,C=C(C)C(=O)OC[C@H]1CN2[C@H](c3ccc(Br)cc3)[C@H](C)CC[C@H]2C(=O)O1,inactive
4,CC=CCCN1C=C(C(C)=O)C(c2ccccc2)NC1=O (stereo not given),inactive
5,CCOC(=O)N1C2=NC(C(=O)OC)=C(C(=O)OC)[C@@H]3N(C)c4ccccc4[C@]23C[C@H]1C(=O)OC,inactive
6,C[C@@H]1C[C@](C)(C(=O)c2ccc3c(c2)OCO3)C=C1c1ccc2c(c1)OCO2,inactive
7,Cc1cc2c(nc1C)CCCN2CC(O)CN1CCCc2nc(-c3ccc(Br)cc3)ccc21 (stereo not given),inactive
8,O=C(NN=C1C[C@@H](O)[C@H](O)[C@H]2[C@@H]3C(=O)N(C[C@@H]4CCCO4)C(=O)[C@@H]3CC[C@@H]12)OCc1ccccc1,inactive
9,CC(C)=CCC1(CC=C(C)C)C(=O)C(C(=O)c2ccccc2)=C2OC(C)(C)CCC2(CC=C(C)C)C1=O (stereo not given),1690 nM (active)
10,C[C@]12O[C@@H]1[C@@H](O)C(Br)=C(CO)[C@@H]2O,inactive
11,C=CCOC(=O)C1(C(NC(=O)OC)c2ccccc2)C(=O)Cc2ccccc21 (stereo not given),inactive
12,C#CC[C@@]1(C(=O)OC)C=C[C@@H](C)[C@H](c2ccccc2Br)N1C(=O)C(F)(F)F,inactive
13,CC(C)(C(O)c1ccc([N+](=O)[O-])cc1)[N+](=O)[O-] (stereo not given),inactive
14,COC(=O)C1=C(C(=O)OC)[C@@H]2N(C)c3ccc(OC)cc3[C@@]23C[C@@H](C(=O)OC)N(C(=O)c2ccco2)C3=N1,inactive
15,C#CCCCON=C1C[C@@H](O)[C@H](O)[C@H]2[C@@H]3C(=O)N(c4ccc(F)cc4F)C(=O)[C@@H]3CC[C@H]12,inactive
16,CCCCc1cc2c(cn1)=C(OC(=O)c1ccco1)C(C)(OC(=O)CC)C(=O)C=2 (stereo not given),1510 nM (active)
17,C=CCN1c2ccccc2[C@]23CCC(=O)N(CCOC)C2=NC(C(=O)OC)=C(C(=O)OC)[C@H]13,inactive
18,C=CCCCN1C=C(C(=O)OCC)C(c2ccccc2)NC1=O (stereo not given),inactive
19,COC(=O)C1=C(C)N(Cc2ccco2)C(=O)NC1c1ccc(Br)cc1 (stereo not given),inactive
20,C=C(C)[C@@H]1CC2=C(OC)C(CC=C(C)C)(CC=C(C)C)C(=O)C(C(=O)c3ccccc3)=C2O1,1690 nM (active)

# Source: PubChem BioAssay (NCATS)
